ATXN2 expr inh = inhibitors of ATXN2 expression | Potency, µM (highest dose often 57 µM), usual class: inhibitors | HEK-293 ATXN2-luciferase reporter, luminescence, 24 h | 0.72% of 360,000 active; further: nearly all actives have a fitted effect of over 55% in size
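qHTS (up to 57 uM final) was run with 24 h compound exposure of reporter cells at 37 °C. Each well was multiplexed: SteadyGlo luminescence measured ATXN2-luciferase expression after a fluorogenic Gly-Phe-AFC viability readout (25 uM final).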
S2 tox = cell viability loss in ATXN counter-screen; S2 cells (HEK-293 line with an ATXN2-luciferase reporter) viability, CellTiter-Fluor protease fluorescence, 24 h; Potency, µM (doses to about 56.7 µM), hits mostly cytotoxic; 0.49% of 400,000 active; AID 651635; further: nearly all actives have a fitted effect of over 40% in size
TGFb SMAD3 inh = blocks TGF-b signaling; HepG2 CAGA-GFP TGF-b/SMAD3 reporter, GFP fluorescence, 18 h; TGF-beta stimulated, 500 pg/mL final; Potency, µM (top dose mostly 46.1 µM), actives largely listed as inhibitors; 1.2% of 410,000 active; further: nearly all actives have a fitted effect of over 65% in size
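HEPG2 CAGA-GFP reporter cells (1000/well, DMEM with 1% FBS) received compounds, then recombinant TGF-beta at 500 pg/mL final for 18 hours at 37 degrees C. Per-cell GFP summed per well was normalised to unstimulated and stimulated DMSO controls before curve fitting.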
D3 ag = D3 dopamine receptor (human) agonism; P35462; D3R DiscoveRx beta-arrestin cells, luminescence, 90 min; max activation, %; 0.58% of 410,000 active; AID 652048; in the data active means max activation above about 30%
Target sequence (P35462 whole entry, looked up): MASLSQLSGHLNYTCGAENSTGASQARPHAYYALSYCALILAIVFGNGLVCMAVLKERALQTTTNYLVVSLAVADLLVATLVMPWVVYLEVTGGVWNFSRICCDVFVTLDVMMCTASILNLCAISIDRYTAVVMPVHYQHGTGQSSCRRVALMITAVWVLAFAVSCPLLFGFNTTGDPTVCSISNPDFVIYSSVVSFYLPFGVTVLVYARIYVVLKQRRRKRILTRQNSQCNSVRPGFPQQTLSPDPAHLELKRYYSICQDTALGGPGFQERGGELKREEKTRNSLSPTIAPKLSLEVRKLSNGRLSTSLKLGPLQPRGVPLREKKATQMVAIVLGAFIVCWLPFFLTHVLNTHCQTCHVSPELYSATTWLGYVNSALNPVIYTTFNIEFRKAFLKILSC
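Agonist mode: compounds and dopamine controls were applied to plated cells for 90 min at 37 degrees C after an overnight attachment at 1500 cells/well. Luminescent read-out followed 30 - 60 minutes at room temperature with DiscoveRx detection reagent.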
DRD3 antagonist = D3 dopamine receptor (human) antagonism | P35462 | max response, negative = inhibition, % | D3R cells, DiscoveRx beta-arrestin luminescence, antagonist mode; active compounds read low | 2.5% of 360,000 active | AID 652054; in the data active means max response below about -50%; inconclusive means no clear call, values can overlap the other calls
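Cells expressing the human receptor were seeded at 1500 cells/well, incubated overnight at 37 degrees C in 5% CO2, then exposed to library compounds with dopamine controls for 90 minutes at 37 degrees C before luminescent detection.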
HepG2 viability = counter-screen for TGF-b inhibitors: cytotoxicity in HepG2 cells; 0.76% of 410,000 active; HepG2 CAGA-GFP viability, ATP luminescence, 18 h; AID 588856; Potency, µM (series often up to 46.1 µM), actives largely listed as cytotoxic
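CellTiter-Glo luminescence gave cytotoxicity after 18 hours at 37 degrees C. The cells were HepG2 CAGA-GFP in 1% FBS DMEM, stimulated with 500 pg/mL TGF-beta after compound addition. %Activity was normalised to no-cell wells (complete cell-killing) and DMSO (no toxicity), and curves were fitted and classified.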
A number is an active result; . = inactive; ? = inconclusive; / = not tested or not shown; [ ] = another dose, or the depositor's remark. Sampled rows, rich in hits. Any-hit rate of the full collection: about 4.8%. Unless noted, the call rests on the fitted dose curve; in most records, active means well fitted curve in the direction sought with a large enough effect; inconclusive means small, poorly fitted or top-dose-only effect, or another doubt; inactive means no such curve, though single readings can be large; an effect the other way counts as inactive or inconclusive.

SMILES	ATXN2 expr inh	S2 tox	TGFb SMAD3 inh	D3 ag	DRD3 antagonist	HepG2 viability
CCOC(=O)C1CCN(Cc2cnc(NC(=O)OC)s2)CC1	/	/	.	.	.	.
COc1ccc(CSCC(=O)N/N=C/c2ccccc2O)cc1	25.1µM	.	.	.	.	.
O=C(Nc1cccc(Cl)c1)c1cc(S(=O)(=O)NCCc2ccc(Cl)cc2)ccc1F	.	.	11.2µM	.	.	.
O=C(O)c1ccc(/C=C2/SC(=S)N(Cc3ccccc3)C2=O)cc1	.	.	.	.	.	.
COc1ccc(C(=O)C2CCCN(Cc3cnc(N4CCCC4)s3)C2)cc1OC (configuration not stated)	/	.	.	.	.	.
Cc1cc(O)c(C)c(O)c1/C=N/NC(=O)c1cccnc1	11.2µM	.	.	.	.	.
Cc1ccc(N(C(=O)CCl)C(C(=O)NC2CCCCC2)c2cccnc2)cc1C (configuration not stated)	3.2µM	2.8µM	?	.	?	.
CCN(CC)CCCN=C1N[C@@H](c2cccc(C(F)(F)F)c2)C(C(=O)OC)=C(C)N1CC	?	22.4µM	?	.	.	.
CC1CCCN(S(=O)(=O)c2cnc[nH]2)C1 (configuration not stated)	/	.	.	32.6	.	.
Cc1ccc(S(=O)(=O)N2CCOCC2)cc1NC(=O)c1cc2c(s1)CCC2	.	?	.	.	.	.
O=C(CCN1CCCCC1)c1ccc2c(c1)OCO2	.	.	?	.	-65.1	.
COc1cc(/C=C2\CCC(C3CCCC3)C2=O)cc(OC)c1OC (configuration not stated)	.	.	.	.	.	.
CN(C)/C=C/c1oc2ccc(O)cc2c1[N+](=O)[O-]	.	?	.	.	-52	.
CC(C)=NOc1cc(NC(=O)CCl)cc([N+](=O)[O-])c1	?	25.1µM	6.31µM	.	?	.
COc1ccc(-n2nnnc2C(c2cccc3ccccc23)N2CCN(C/C=C/c3ccccc3)CC2)cc1 (configuration not stated)	.	?	?	.	-92	.
COc1ccc(OC)c(NC(=O)NC2CCCCCCC2)c1	.	.	.	.	.	.
CCOC(=O)N1CCN(Cc2ccc3c(c2)CN(C(=O)c2ccc4ncccc4c2)CCO3)CC1	/	.	/	/	/	/
O=C(COc1ccc(Br)cc1)Nc1ccc(C(=O)OC2CCCCC2)cc1	.	.	.	.	/	.
O=C1CCCC2=C1C(c1[nH]ncc1Cl)N=C(Nc1nc3ccccc3o1)N2 (configuration not stated)	.	/	/	/	/	/
Cc1ccc(Cn2c(=O)c3cccnc3n(CC(=O)Nc3cc(Cl)ccc3C)c2=O)cc1	.	.	.	.	/	.
O=C1CCN(S(=O)(=O)c2ccccc2)C2CCCCC12 (configuration not stated)	.	.	?	.	.	.
CC(C)OCCCN1CC(=O)N2C(c3cccc([N+](=O)[O-])c3)c3[nH]c4ccccc4c3C[C@H]2C1=O (some centres not stated)	.	.	?	.	.	.
CC(C)OC(=O)c1ccccc1C(=O)c1ccc(N)c([N+](=O)[O-])c1	.	?	.	.	.	.
COc1ccc(Cl)cc1NS(=O)(=O)c1cccc(C(=O)NC2CCN(Cc3ccccc3)CC2)c1	.	.	?	.	-104	.
COc1ccc(-c2nnc3ccc(SCC(=O)N4CCOCC4)nn23)cc1	.	.	.	.	.	.
SMILES	ATXN2 expr inh	S2 tox	TGFb SMAD3 inh	D3 ag	DRD3 antagonist	HepG2 viability
O=C(Cc1ccc(Oc2ccccc2)cc1)NO	/	/	.	/	/	.
O=C(NC1CCN(Cc2ccccc2)CC1)c1cccc(OC(F)F)c1	.	.	.	.	-55	.
CN1CCN(Cc2cc(=O)oc3cc4c(cc23)CCC4)CC1	.	.	.	.	?	.
CC(C)OCCCNC(=O)C(=O)Nc1ccc2nc3n(c(=O)c2c1)CCCCC3	.	?	.	.	/	.
CCC1=NN(C(=O)c2ccc(C)cc2)C(O)(c2ccc(Br)cc2)C1 (configuration not stated)	.	.	.	.	.	.
Cc1cccc(-c2noc(-c3ccc(NCc4cccnc4)c([N+](=O)[O-])c3)n2)c1	.	.	.	.	/	.
CCN1CCN(CC(=O)c2c[nH]c3ccccc23)CC1	.	.	.	.	.	.
CCOC(=O)C1=C(CS(=O)(=O)c2ccc(C(C)(C)C)cc2)NC(=O)NC1c1cccc(OC)c1 (configuration not stated)	.	.	?	.	/	.
COc1cc(OC)cc(C(=O)NCC2Cc3cccc(-c4nc(C)cnc4C)c3O2)c1 (configuration not stated)	/	.	/	/	/	/
COc1cccc(NC(=O)c2nc(S(C)(=O)=O)ncc2Cl)c1	?	?	15.8µM	.	-108.7	.
O=C(COC(=O)CNC(=O)C1CCCCC1)NC1CC1	/	/	.	/	/	.
COc1cc2c(NC3CCN(C(C)C)CC3)nc(N3CCCN(C)CC3)nc2cc1OCCOCCN1CCCC1	/	/	?	/	/	.
Cc1ccc2nc(SCC(=O)N3CCC4(CC3)CC4C(=O)Nc3ccc(F)c(F)c3)[nH]c2c1 (configuration not stated)	/	.	/	/	/	/
CCN1CCN(C(=S)c2ccc(Br)cc2)CC1	.	.	.	.	-54.8	.
Cc1ccc(C(=O)N/C(=C\c2ccco2)C(=O)NCCCn2ccnc2)cc1C	.	.	.	.	.	.
C=CCc1ccccc1OCC(O)CNC (configuration not stated)	.	.	.	.	-64.5	.
Cc1[nH]nc(SCC(=O)N2CCC(C)CC2)c1[N+](=O)[O-]	.	?	.	.	-51	.
O=C(COc1ccccc1C(=O)Nc1ccccc1)Nc1ccc(Br)cc1	/	/	.	/	/	.
CCOc1ccc(C(=O)CCN2CCCCCC2)cc1	.	.	?	.	.	11.2µM
CN(C)CC(O)COc1cc2ccccc2cc1C(=O)N1CCCCC1 (configuration not stated)	.	.	.	.	-59	.
Cc1ccc(Cc2nc3ccccc3nc2SCC(=O)N2CCCCC2C)cc1 (configuration not stated)	?	?	15.8µM	.	/	.
O=C(NC1CC1)C1=C[C@H](c2csc3ccccc23)C[C@H](OCCCCO)O1	.	.	.	.	.	.
C=C(C)Cn1c2ccc(NC(=S)NCc3ccccc3F)cc2c(=O)n1C	.	.	.	.	-52.0	.
CCOC(=O)C(C(C)=O)c1c(Br)c(O)c(O)c2c(C(=O)c3ccc(C)cc3)coc12 (configuration not stated)	14µM	?	10µM	.	.	.
Cc1cc(C)c2nc(C)cc(N/N=C/c3ccc(O)cc3)c2c1	?	?	20µM	.	?	17.8µM
Cc1nc2c(C(=O)N3CCCCC3)cnn2c(C)c1Cc1ccccc1F	.	.	.	.	.	.
